Drawing on PubChem BioAssay (NCI), this text covers growth for 14 compounds.

The panel holds about 83,000 compounds, 20% with a hit somewhere; the sample as a whole holds those more often.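 Single-concentration screen, 48 h exposure, 96-well plates. Endpoint: percent growth. Below 10 = active.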 Unmarked numbers belong to inactive results. Calls of active or inactive are those of the source.

The subject of this experiment is MDA-MB-468 breast. In words: NCI-60 one-dose screen, 48 h (100 = growth as untreated, 0 = no growth, -100 = all killed). The conditions noted are these: 10 µM unless noted.
Turning to `CCOC(=O)C1C(=O)NC(C(=O)OCC)(C(=O)OCC)C1CC` (centres undefined), the growth is 108%.
The same measure for `Cc1cnc2nc(NN)[nH]n12`: 91%; for `CN(C)c1ncnc2c1ccn2C1OC(CO)C(O)C1O` (centres undefined): -64.3% (active).
Regarding `O=C1CC[C@@H](C(=O)N[C@H]2CSSC[C@@H](C(=O)N/C=C/c3ccc(O)cc3)NC(=O)[C@H](Cc3ccccc3)NC(=O)[C@@H]3CCCN3C(=O)[C@@H]3CCCN3C2=O)N1`, the growth was 89.5%.
The same measure for `O=C(CN1CCN(c2cc3c(cc2F)c(=O)c(C(=O)O)cn3C2CC2)CC1)N/N=C/c1ccco1`: 104%.
As to `COc1ccc(-c2oc3cc(O)cc(O)c3c(=O)c2OC)cc1O`, the growth was -3.48% (active).
The same measure for `Cc1ccc2c(c1)Nc1ccc(C)cc1C2(C)C`: 101%; for `C#CCNC1CCC(c2csc(C#C)n2)=C1C` (centres undefined): 58.9%.
The same measure for `COc1cc(-c2cc(/C=C/C(=O)c3ccc(Cl)c(Cl)c3)[nH]n2)cc(OC)c1OC`: 7.24% (active).
In the case of `COc1ncc(-c2ccc3nccc(-c4ccnnc4)c3c2)cc1NS(=O)(=O)c1ccc(F)cc1F`, the growth is -73% (active).
The same measure for `COc1cc(C)cc2oc3oc(=O)c(-c4nc5ccccc5s4)cc3c(=O)c12`: 104%.
The value for `Cn1c2c(c3ccc(-c4ccn[nH]4)cc3c1=O)C(=O)c1ccccc1-2` was 46.2%; that for `COc1cc(Cn2cc3c(c2)-c2onc(CN4CCOCC4)c2CC3)cc(OC)c1OC` was 81.5%; that for `O=C1NC(=S)NC(=O)C1=Cc1cccc(C=C2C(=O)NC(=S)NC2=O)c1` was 103%.
